Sampled rows, rich in hits. Any-hit rate of the full collection: about 3.8%.
HSF1 inh – HSF1 inhibition; NIH3T3-HGL HSE-luciferase, MG132-induced, luminescence 8 h; stronger effect = lower value; activity change, negative = inhibition, % at 7.5 µM (by protocol); hit rate 0.77% among 300,000; AID 2098;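 active = more than half of replicate wells show activity change below -50%, luminescence cut by over half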;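 note: luciferase reports HSF-1 transcriptional activity via heat shock element; 0% = median of DMSO wells and -100% = zero luminescence signal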
p-CIP stab down – lowers stability of the mouse p/CIP coactivator protein. decrease of EGFP signal, % at 10 µM. hit rate 0.01% among 290,000. F442A p/CIP-EGFP cells, EGFP fluorescence, 16 h. Q05BA5;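 active = EGFP signal decrease of at least 30% at 10 µM or well 3 SD below plate mean, unless failing retest; inactive = the rest, including hits failing retest or dose response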
Hsp70 act – transcriptional activators of Hsp70. HeLa Hsp70 promoter luciferase reporter, luminescence; scaled: vehicle 0, proteasome-inhibitor control 100%. activation, % at 10 µM. hit rate 0.04% among 200,000;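 active = activation above the mean across all tested compounds plus 3 SD, cutoff set per campaign, cut at about 5.5% in these data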;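 note: 100% = MG132 at 30 µM as the positive control and 0% = DMSO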
HSF1 activator – increases HSF-1 driven luciferase reporter signal | NIH3T3-HGL HSF-1 luciferase reporter, MG132, 8 h; 100% = twice DMSO control signal | activation, % at 9 µM | hit rate 1.7% among 300,000 | AID 504408;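 active = mean replicate activation of at least 50% with a set share of replicates each reaching 50%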;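 note: 0% = median of the neutral control wells and 100% = twice that signal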
HSP90 inh – blocks HSP90-mediated luciferase refolding in reticulocyte lysate. hit rate 0.91% among 290,000. inhibition, % at 5.6 µM. Rabbit reticulocyte lysate, luciferase refolding luminescence, 3 h;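 active = inhibition above the screen-wide mean plus 3 SD, computed separately per campaign, cut at about 16% in these data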;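 note: 0% = DMSO wells and 100% = 60 µM geldanamycin wells; inhibitors lower the luminescence because luciferase stays unfolded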
NALP1 inh – blocks the NALP1 inflammasome reconstituted in yeast | AID 2071 | S. cerevisiae NALP1/ASC/caspase-1 growth, X-gal OD620, 72 h | hit rate 0.61% among 280,000 | inhibition, % at 10 µM; in the data active = inhibition mostly above about 24%, no sharp cut-off; inactive = mostly below about 32%
HSP90 confirm – confirmation of HSP90 inhibitors | inhibition, % at 5.9 µM | rabbit reticulocyte lysate, luciferase refolding luminescence, 3 h | hit rate 64% among 2,300 | shares compounds with HSP90 inh; in the data active = inhibition above about 18%;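 note: 0% = vehicle wells and 100% = reference inhibitor wells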
luciferase ctr – firefly luciferase inhibition, HSP90 counter-screen. shares compounds with HSP90 inh. purified native firefly luciferase, luminescence. inhibition, % at 5.9 µM. hit rate 48% among 2,300;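 active = inhibition above the mean inhibition of all tested sample wells plus 3 SD, cut at about 10% in these data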;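 note: 0% = DMSO with luciferase and 100% = wells lacking luciferase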
* hit, by the source's call; x = no result given.

SMILES	HSF1 inh	p-CIP stab down	Hsp70 act	HSF1 activator	HSP90 inh	NALP1 inh	HSP90 confirm	luciferase ctr
O=C(c1ccc(CN2CCc3ccccc3C2)cc1)N1CCc2ccccc2C1	6.8	-2.9	-0.1	14.0	2.4	-7.6	x	x
CC(=O)c1cc(C(=O)Nc2ccc3ccccc3c2)c(C)o1	6.1	-7.8	x	-3.2	4.0	7.4	x	x
COc1ccc2cc3cc(C(=O)N4CCCCCC4)oc3nc2c1	-4.6	-7.2	x	-4.9	17.1*	18.0	40.4*	22.1*
CCCC(=O)Nc1cccc(NC(=O)c2ccc([N+](=O)[O-])cc2Cl)c1	-6.5	0.7	0.0	-10.5	-2.3	19.4	x	x
Cc1ccc2nc(-c3ccccn3)[nH]c2c1	1.1	-2.1	x	16.4	46.3*	-29.5	60.8*	51.2*
C#CCNC(=O)C1=C[C@H](C2CCCCC2)C[C@H](OCCCCO)O1	-2.1	-11.4	0.2	-1.4	-2.9	1.1	x	x
COc1ccc(-c2nn(-c3ccccc3)cc2/C=C/C(=O)N2CCOCC2)cc1OC	2.1	11.0	-0.5	5.2	0.6	0.0	x	x
CCOC(=O)c1csc(NC(=O)c2ccc(S(=O)(=O)N(C)C)cc2)n1	-1.6	-9.7	-0.2	-4.7	24.6*	26.7	37.3*	-7.2
O=C(COC(=O)c1ccccc1C(=O)c1ccc(Cl)cc1)NCCc1ccccc1	1.8	10.2	0.0	6.2	-1.1	3.2	x	x
COc1ccc2c(c1)CCc1c(C(=O)NCCN3CCOCC3)noc1-2	0.9	2.9	-0.5	-5.6	4.0	5.6	x	x
CC(C)(C)c1ccc(C(=O)O/N=C(\N)c2ccccn2)cc1	-89.0*	0.6	x	-89.6	73.3*	2.1	64.5*	82.8*
COc1ccc(NC(=S)NNC(=O)COc2ccc(Cl)cc2Cl)cc1	1.3	-8.4	-0.3	19.1	1.5	5.0	x	x
Cc1ccnc(NC(=O)/C=C/c2ccccc2Cl)c1	0.4	-10.4	-0.3	29.7	34.7*	37.0	58.1*	46.9*
CCO[C@@H]1OC(C(=O)N2CCN(Cc3ccc4c(c3)OCO4)CC2)=C[C@H](c2ccc(C(F)(F)F)cc2)[C@H]1CCCO	-1.6	-12.2	-0.2	-16.4	23.5*	-2.5	3.9	-1.8
COC(=O)c1sccc1NC(=O)Nc1cccc(OC)c1	6.0	-5.5	x	5.7	-2.9	-6.0	x	x
CCOC(=O)c1sc2nc3c(cc2c1N)COC(C(C)C)C3 (configuration not stated)	-59.5*	-10.8	0.2	-69.5	24.7*	-10.5	44.3*	41.1*
c1nc(NCC2(N3CCOCC3)CCCCC2)c2ccsc2n1	0.5	-6.8	-0.3	10.8	2.8	5.1	x	x
O=C(NCCc1ccccn1)c1cncc(Br)c1	-1.7	-3.4	x	4.9	0.9	15.2	x	x
CC(C(=O)O)c1ccc(N2Cc3ccccc3C2=O)cc1 (configuration not stated)	7.9	4.3	-0.3	22.8	26.9*	17.4	35.5*	32.2*
Cc1ccc2nc(-c3ccccc3N)[nH]c2c1	-6.7	-1.8	0.0	15.0	21.5*	13.2	38.6*	33.2*
COc1ccc(O)c(C(=O)CC(=O)c2ccc(F)cc2)c1	25.3	-1.9	-0.3	35.1	21.1*	5.0	21.1*	-3.7
CC(=O)c1c(C)[nH]c(C(=O)OCCOc2ccccc2)c1C	8.4	-8.2	-0.2	28.8	34.0*	-13.8	54.9*	57.0*
Cc1ccccc1OCCC(=O)OCC(=O)Nc1c(F)cccc1F	-0.4	x	x	-15.7	x	x	x	x
O=C(O)c1ccc(N/N=C/C2=C(N3CCOCC3)C(=C\c3ccccc3)/CC2)cc1	-60.0*	-5.4	x	-70.8	17.6*	-5.1	2.9	2.4
COc1ccc(C(=O)Nn2c(SCC(=O)c3ccccc3)nc3ccccc3c2=O)cc1	-59.5*	6.8	-0.1	-60.4	48.1*	5.3	53.4*	48.4*
COc1cc(C=C2C(=O)c3ccccc3C2=O)cc(OC)c1OC	-5.6	8.8	-0.4	-1.2	21.1*	-16.3	-6.2	-8.2

Bioassay records: PubChem BioAssay, several laboratories
